# In PubChem BioAssay AID624351 (Southern Research Specialized Biocontainment Screening …, 2012):
# Hit rate of the full screen: of about 2,400 compounds, about 1,400 (58%) were called active. So high a share suggests a set chosen from earlier hits. This is one part of the list. Unmarked numbers belong to inactive results.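 Rule for the calls: active = inhibition of 30% or more at any tested dose; inconclusive = primary hits over the limit that were never retested; inactive = the rest.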
# Experiment: coupled detection enzyme interference, dose response, artefact control for MgcRacGAP inhibitor project, biochemical, coupled enzyme counter-screen (AID 624351);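 note: signal is the ADP detection kit reading of free GDP without any GAP enzyme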;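 for inhibition: 0% = median positive control wells and 100% = median negative control wells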
# Details: ADP Hunter coupled enzyme counter-screen, fluorescence, no MgcRacGAP; series mostly up to 80 µM; inhibition: at the top concentration
SMILES,inhibition [%],IC50
CN(C)CCNc1ccc2ncn3c4ccc(O)cc4c(=O)c1c23,27.1,
S=c1[nH]nc(-c2ccco2)n1/N=C/c1ccc(Cl)cc1,,51.2 µM (active)
COc1cc2c(cc1NCc1ccc3c(c1)OCO3)oc1ccccc12,13.4,
CC(C(=O)Nc1ccc(F)c(F)c1)N1CCN(C)CC1 (stereo not drawn),14.6,
O=c1c2cc(F)ccc2sn1-c1ccccc1,22.1,
COc1cc(/C=N/NC(=O)c2cc(-c3c(C)nn(-c4ccccc4)c3C)n[nH]2)ccc1O,,38.8 µM (active)
N#CC(C#N)=C1C=CC=CN1/C(=C\c1ccco1)C(=O)c1ccc(Br)cc1,-0.12,
O=C(CCCCCNC(=O)c1ccccc1)N/N=C/c1ccc(O)cc1O,,71 µM (active)
COc1cc(/C=N/NC(=O)/C(=C/c2ccccc2)CCO)ccc1O,,45.8 µM (active)
CCOc1cc(/C=N\n2nnnc2N)ccc1O,,45.1 µM (active)
CCOc1cc(C=NNC(=O)CCCC(=O)NN=Cc2ccc(O)c(OCC)c2)ccc1O,,55.2 µM (active)
CN(C)c1ccc(NS(=O)(=O)c2ccc(Cl)cc2)cc1,,33.7 µM (active)
COc1ccc(C=Nc2ccc3[nH]ncc3c2)c(O)c1,,38.4 µM (active)
S=c1[nH]nc(-c2cccs2)n1/N=C/c1cccs1,,59.7 µM (active)
COc1cc(-c2cc(-c3ccc(F)cc3)nc(N)c2C#N)ccc1O,-0.39,
Cc1cc(/C=C2\SC(=S)NC2=O)c(C)[nH]1,10.3,
CN(CC(=O)NCc1ccccc1)Cc1cccc(F)c1,26.6,
COc1cc(/C=N/NC(=O)CCN2CCN(C(c3ccccc3)c3ccccc3)CC2)ccc1O,,53.4 µM (active)
Oc1ccc(/C=C/c2ccc3ccccc3n2)cc1,,30.7 µM (active)
C=CCc1cc(C=Nc2ccc(N3CCOCC3)cc2)cc(OCC)c1O,,14.6 µM (active)
CN(C)/N=C/c1ccc(OC(=O)c2cccc([N+](=O)[O-])c2)cc1,-2.18,
CCN(CC)c1ccc(NC(=O)c2ccc(Br)o2)cc1,,29.2 µM (active)

SMILES,inhibition [%],IC50
O=[N+]([O-])c1ccc(C2CC(c3ccccc3)=Nc3ccccc3S2)cc1 (stereo not drawn),2.52,
COc1ccc(C(=O)CCNc2ccc3c(c2)OCCO3)cc1,14.2,
O=C1c2cccc(NCCCNCCO)c2C(=O)c2cccc(NCCCNCCO)c21,25.1,
Oc1ccc(/C=N/NC(=S)NCC2CCCO2)cc1 (stereo not drawn),,28.5 µM (active)
CCc1ccc(O)c(N=Cc2ccccc2O)c1,,37.4 µM (active)
COc1ccc(Oc2cn[nH]c2-c2ccc(O)cc2O)cc1,,29.9 µM (active)
CCN(CC)c1ccc(NC(=O)c2ccc3c(c2)OCO3)cc1,,66.8 µM (active)
CCN(CC)c1ccc(S(=O)(=O)N2CCOCC2)cc1NC(=O)CN1CCN(Cc2ccccc2)CC1,21.5,
Cc1[nH]nc(-c2ccc(O)cc2O)c1Oc1ccccc1,,34.3 µM (active)
CN1CCN(CCOCCOc2ccc(Br)cc2Cl)CC1,17.7,
Oc1ccc(N=Nc2ccccc2)cc1,,78.2 µM (active)
C=CCn1c(CNc2ccccc2)nnc1SCC(=O)N/N=C/c1ccc(O)cc1O,,79.7 µM (active)
COc1ccc(N=C2NC(=O)/C(=C/c3ccc(O)c(OC)c3)S2)cc1,,24.1 µM (active)
Nc1nc(=S)ss1,-3.59,
COc1cccc(/C=C2\C(=O)C(=O)c3ccccc32)c1,-1.01,
COc1ccc(O)c(/C=N/NC(=O)c2c(C)nnn2-c2nonc2N)c1,3.93,
O=C(c1ccco1)N1CCN(Cc2cccc([N+](=O)[O-])c2)CC1,18,
CC1(C)CC(=O)C(C(C2=C(O)CC(C)(C)CC2=O)c2ccc(Br)s2)C(=O)C1 (stereo not drawn),1.01,
CN(C)c1ccc(N/C=C/C(=O)C(C)(C)C)cc1,,7.04 µM (active)
C=CC[n+]1c(/C=C/c2ccc(OC(C)=O)c(OC)c2)ccc2ccccc21,8.66,
COc1cc(/C=C2/C(=O)ON=C2c2ccccc2)ccc1O,22.2,
Cc1cc(=O)c2c(O)c(O)ccc2o1,,41.8 µM (active)

SMILES,inhibition [%],IC50
COC(=O)C1=C(C)N(Cc2ccco2)C(=O)/C1=C\c1ccc([N+](=O)[O-])cc1,3.8,
COc1cc(/C=N/NC(=O)C2(O)c3ccccc3-c3ccccc32)ccc1O,,45.5 µM (active)
CCOc1ccc(C2NC(=O)C(C#N)=C(S)N2c2ccc(OC)cc2)cc1OC (stereo not drawn),2.78,
CN(Cc1ccccc1)C(=O)C1CCCN(Cc2ccc(Cl)cc2)C1 (stereo not drawn),13.7,
Oc1ccc(-c2cn3c(n2)SCC3)cc1,,19.5 µM (active)
C#CCOCCOCCOCCNc1nc(N2CCN(C(=O)[C@H](CCCCN)n3cc([C@@H](N)C(C)CC)nn3)CC2)nc(N2CCN(C(=O)[C@H](Cc3cc4ccccc4[nH]3)n3cc([C@@H](N)C(C)CC)nn3)CC2)n1 (stereo partly drawn),2.45,
CCOC(=O)/C(C#N)=C1\C(=O)N(Cc2ccccc2)c2ccccc21,4.02,
O=C1NC(=S)S/C1=C1\Sc2ccccc2N1CCCS(=O)(=O)O,23.1,
O=C(CNCc1ccco1)Nc1ccc(Oc2ccccc2)cc1,17.1,
CCOc1cc(/C=N/NC(=O)Nc2ccccc2)ccc1O,,33 µM (active)
CCN(CC)S(=O)(=O)c1ccc(C)c(NC(=O)CN2CCN(C)CC2)c1,11.1,
CCOc1c(C=C(C#N)C#N)c2ccccc2n1CC,19.6,
COc1ccc(CCNCCN2CCOCC2)cc1,22.7,
COc1ccc(-c2ccc(CCC(=O)O)n2-c2ccc(O)cc2)cc1,11.4,
Cc1cccc2c1c1ccc3c(c1n2C)C(=O)C=CC3=O,-14.2,
O=C(c1ccccc1F)N1CCN(Cc2ccccc2F)CC1,13.3,
COc1ccc(NCc2ccc([N+](=O)[O-])s2)c(OC)c1,,33.3 µM (active)
COc1ccc(Br)cc1CN1CCC(N2CCCC2)CC1,23.7,
Oc1ccc(N=Cc2cc(Br)c(N3CCOCC3)o2)cc1,,64.7 µM (active)
C=CCn1c(SCC(=O)Nc2ccc(O)cc2)nc2sc(CC)cc2c1=O,,37.1 µM (active)
O=C(Cc1coc2cc(O)ccc12)NNC(=O)c1ccc(Br)s1,,35.2 µM (active)
COc1ccc(NCCC#N)cc1,,82.2 µM (active)

SMILES,inhibition [%],IC50
C/C(=C\C(=O)c1ccccc1)Nc1ccc(O)cc1,,19.2 µM (active)
Nc1c(Cl)ncnc1N/N=C/c1ccc(O)cc1,,15.1 µM (active)
COc1cc(/C=C2\SC(=Nc3ccccc3)NC2=O)cc(Cl)c1O,,82 µM (active)
Cn1c(=O)c2ccccc2n2c(=S)[nH]nc12,,13.2 µM (active)
OC(CNCC1COc2ccccc2O1)COCc1cccs1 (stereo not drawn),17.8,
COc1ccc(OC)c2c(C)c(C)[nH]c12,,28.7 µM (active)
COc1cc(/C=N\NC(=O)c2c(C)nc3cc(C)ccn23)ccc1O,,50.4 µM (active)
O=C(CNC1CC1)Nc1cc(C(F)(F)F)ccc1Cl,17.2,
Oc1ccc(NCc2ccc(OCc3ccccc3)cc2)cc1,19.8,
c1csc(CNc2ccc3c(c2)OCCO3)c1,,69.2 µM (active)
COc1ccc2[nH]c3c(=O)n(CCCCC(=O)N4CCC(C(N)=O)CC4)c(=S)[nH]c3c2c1,,53.3 µM (active)
CCCCCCCCCCCCCCCC(O)C[N+](C)(C)CCO (stereo not drawn),-8.37,
C(=N\Nc1nc2ccccc2[nH]1)/c1c[nH]c2ccccc12,,37.6 µM (active)
CCN1CCN(CCOc2cccc(Oc3ccccc3)c2)CC1,21.4,
C/C(=N\Nc1nc2ccccc2[nH]1)c1cccs1,,28.4 µM (active)
COc1cc(/C=N/n2c(-c3cc(C)[nH]n3)n[nH]c2=S)cc(OC)c1O,,55.6 µM (active)
CN1CCN(C(=O)c2sc(=S)n(-c3ccccc3)c2N)CC1,0.54,
NS(=O)(=O)c1ccc(CCNCC(=O)N2CCC(Cc3ccccc3)CC2)cc1,11.3,
CCN1CCN(C(=S)NCC2CCCO2)CC1 (stereo not drawn),14.7,
OCCCCNc1cccc2ccccc12,,34.5 µM (active)
O=C1C(Cl)=C(NC(=O)c2ccccc2)C(=O)C(Cl)=C1NC(=O)c1ccccc1,-0.63,
CCn1c(SC(C)C)nnc1-c1cc(-c2ccccc2)sc1N,,26.7 µM (active)

SMILES,inhibition [%],IC50
Cc1ccccc1CN(C)CCc1ccccn1,17.5,
Cn1c(N2CCOCC2)c(/C=N/O)c2ccccc21,,60.1 µM (active)
CCn1nc(NS(=O)(=O)c2ccccc2[N+](=O)[O-])c2cc3ccc(C)cc3nc21,7.55,
COc1cccc2c1C(=O)c1c(O)c3c(c(O)c1C2=O)CC(O)(C(C)=NNC(=O)c1ccc(Cl)c(Cl)c1)CC3OC1CC(N)C(O)C(C)O1 (stereo not drawn),3.28,
COCCNC(=O)COc1ccc(Nc2ccccc2)cc1,,62.8 µM (active)
CCOc1cc(/C=N/NC(=O)C(OC)c2ccccc2)ccc1O (stereo not drawn),,58.2 µM (active)
Cc1ccccc1C1=C/C(=C(\SS/C(C(=O)c2ccc(OCC(=O)O)c(Cl)c2Cl)=C2\C=C(c3ccccc3C)SS2)C(=O)c2ccc(OCC(=O)O)c(Cl)c2Cl)SS1,7.13,
CCN=c1scc(C)n1/N=C/c1cc(Br)c(O)c(OC)c1,,28.7 µM (active)
Cc1cc(/C=N/Nc2ccc([N+](=O)[O-])cn2)c(C)n1-c1ccc(C(=O)O)cc1,-11.8,
COc1cc(/C=C2\SC(=S)N(NC(=O)c3ccc(O)cc3)C2=O)ccc1O,,79.5 µM (active)
Cc1ccc2nc(/C(C#N)=C/c3ccc(O)c(O)c3)[nH]c2c1,,26.8 µM (active)
O=[N+]([O-])c1cnc(Sc2ccncn2)c([N+](=O)[O-])c1,-3.25,
O=C(c1cccc(Cl)c1)N1CCN(C2CCCCC2)CC1,15.2,
CC(=O)Nc1cccc2cc(O)ccc12,,35.8 µM (active)
CC1CCN(S(=O)(=O)c2ccc3c(c2)C(Cl)(Cl)C(=O)N3)CC1,5.46,
CC(C)n1cc(/C=N/Nc2ccc(Cl)c(C(=O)O)c2)c2ccccc21,26,
Cc1ccccc1C(=O)Nc1ccc(N2CCCC2)cc1,,70.8 µM (active)
COc1cc(C2NC(=O)C(C#N)=C(S)N2c2ccccc2)ccc1OC(C)C (stereo not drawn),4.22,
CSc1nc(O)c(/C=C2\C=Nc3ccccc32)[nH]1,,33.2 µM (active)
CC(NS(=O)(=O)c1ccc(Cl)cc1)C(=O)OCC(=O)Nc1ccc(N(C)C)cc1 (stereo not drawn),,70.6 µM (active)
